12-LOX inh: blocks human arachidonate 12S-lipoxygenase | P18054 | Potency, µM (doses to about 108 µM), for the others: at the highest dose activity change, negative = inhibition, usual class: inhibitors | purified 12hLO, xylenol orange hydroperoxide absorbance | 580,000 tested, 1.1% active; also: % is scaled to controls: 0 for no effect and ±100 for the full control effect
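Purified human 12hLO at 150 nM in 25 mM Hepes, 0.01% Triton X-100, pH 7.0, preincubated 15 min at room temperature with compound. Reaction started with 40 uM arachidonic acid, 30 min at room temperature. Hydroperoxide measured by Fe-xylenol orange, 573/405 nm absorbance ratio.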
JMJD2A Tudor inh: blocks the human JMJD2A Tudor domain; AID 504339; 390,000 tested, 4.4% active; Potency, µM (titrated, usually from 114 µM), inactives show top-dose activity change, negative = inhibition, usual class: inhibitors; AlphaScreen JMJD2A-Tudor / H3K4me3 peptide binding; also: % is scaled to controls: 0 for no effect and ±100 for the full control effect; nearly all actives have a fitted effect of over 50% in size
BAZ2B block: inhibitors of human BAZ2B bromodomain | AlphaScreen BAZ2B-H3K14Ac peptide displacement | Potency, µM (titrated, usually from 114 µM), for inactives: at the top dose activity change, negative = inhibition, usual class: inhibitors | 360,000 tested, 4.4% active | AID 504333; also: % is scaled to controls: 0 for no effect and ±100 for the full control effect; nearly all actives have a fitted effect of over 60% in size
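BAZ2B (50 nM) with biotin-H3(5-23)K14Ac peptide (50 nM) in PBS pH 7.4, 0.01% Tween-20, preformed 30 min, then compound 30 min at room temperature; top concentration 110uM. AlphaScreen streptavidin donor/nickel chelate acceptor beads (10 ug/mL final), 20 min dark, signal read.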
G9a block: blocks human histone lysine methyltransferase G9a; Q96KQ7; G9a H3K9 monomethylation, AlphaScreen, 2 h; Potency, µM (series often up to 102 µM), inactives show at the highest dose activity, negative = inhibition, actives largely listed as inhibitors; 350,000 tested, 8.8% active; AID 504332; also: % is scaled to controls: 0 for no effect and ±100 for the full control effect; nearly all actives have a fitted effect of over 75% in size
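Methyltransferase reactions run at room temperature for 2 h (20 nM enzyme, 500 nM biotin-H3K9 peptide, 20 uM SAM) after a 15 min compound preincubation; product detected by AlphaScreen beads and anti-H3K9me1 antibody.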
PLK1 PBD block: PLK1 (human) polo-box domain binding inhibition | Plk1 PBD binding of FITC phosphopeptide, fluorescence polarization | Potency, µM, without a hit: max response, negative = inhibition, actives largely listed as inhibitors | P53350 | 360,000 tested, 2.8% active; also: series mostly up to about 57 µM; % is scaled to controls: 0 for no effect and ±100 for the full control effect; nearly all actives have a fitted effect of over 65% in size
Target sequence (P53350 whole entry, looked up, the tested form may be a part): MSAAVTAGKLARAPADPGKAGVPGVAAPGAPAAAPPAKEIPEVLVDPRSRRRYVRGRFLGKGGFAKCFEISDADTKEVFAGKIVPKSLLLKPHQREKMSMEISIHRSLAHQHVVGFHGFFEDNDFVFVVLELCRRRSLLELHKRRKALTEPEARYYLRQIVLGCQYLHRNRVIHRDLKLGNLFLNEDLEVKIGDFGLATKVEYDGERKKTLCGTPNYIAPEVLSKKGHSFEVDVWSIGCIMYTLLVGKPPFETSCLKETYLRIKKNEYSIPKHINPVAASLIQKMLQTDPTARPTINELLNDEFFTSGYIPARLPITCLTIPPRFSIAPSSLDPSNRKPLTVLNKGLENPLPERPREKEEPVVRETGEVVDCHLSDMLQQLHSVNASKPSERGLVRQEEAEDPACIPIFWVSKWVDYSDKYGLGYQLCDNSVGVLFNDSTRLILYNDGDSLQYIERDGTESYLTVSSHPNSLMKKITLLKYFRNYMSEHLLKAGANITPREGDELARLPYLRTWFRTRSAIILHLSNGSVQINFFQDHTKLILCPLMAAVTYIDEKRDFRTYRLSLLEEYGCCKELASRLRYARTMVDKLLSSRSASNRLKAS
HP1b binding inh: inhibitors of HP1-beta chromodomain binding to methylated histone tails; 390,000 tested, 0.56% active; P83916; Potency, µM (doses to about 114 µM), for the others: at the highest dose activity change, negative = inhibition, usual class: inhibitors; AlphaScreen HP1-beta / biotin-H3K9me3 peptide binding; AID 540317; also: nearly all actives have a fitted effect of over 70% in size
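AlphaScreen: HP1-beta (50 nM) preformed 30 min with biotin-H3(1-18)K9me3 peptide (50 nM) in PBS pH 7.4, 0.01% Tween-20. Compound added for 30 min at RT, then streptavidin donor/nickel chelate acceptor beads (10 ug/mL) for 30 min.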
Active calls of the source: *; i = inactive; u = inconclusive; x = no result shown; ! = not active in a repeat; [ ] = another dose, or the depositor's remark. Only some compounds are listed: those with a hit (about 9% of all), similar ones and a draw of the others. Calls follow the shape of the dose curve; as a rule, active = well fitted curve in the direction sought with a large enough effect; inconclusive = small, poorly fitted or top-dose-only effect, or another doubt; inactive = no such curve, though single readings can be large; an effect the other way counts as inactive or inconclusive. Potency is read from the fitted curve at half-maximal effect.

SMILES	12-LOX inh	JMJD2A Tudor inh	BAZ2B block	G9a block	PLK1 PBD block	HP1b binding inh
Cc1ccc2[nH]c3c(NCc4ccco4)ncnc3c2c1	-16%	-33%	u	50µM*	-8%	-13%
CCc1ccccc1NC(=O)c1cc(S(=O)(=O)N(C)C)ccc1N1CCCC1	u	-7%	-5%	10%	0%	18%
O=C(Cc1ccccc1)NC(NNc1ccccc1)(C(F)(F)F)C(F)(F)F	u	u	6%	10µM*	27µM*	u
CC(C)[C@H](NC(=O)c1cccc(S(=O)(=O)N2CCOCC2)c1)C(=O)NCc1ccc(F)cc1	0%	-1%	x	x	3%	26%
Cn1c(=O)c(C(=O)c2ccccc2)nc2ccccc21	-10%	-11%	6%	28%[59 µM]	-5%	8%
O=C(Cc1cccc2ccccc12)NC(NC(=S)Nc1ccccc1Cl)C(Cl)(Cl)Cl (configuration not stated)	u	-20%	2%	-24%	24µM*	u
CC(O)CNCCNCc1cccs1 (configuration not stated)	-8%	u	-29%	5.6µM*	-7%	17%
CC(C)OC(=O)c1nnc(Cc2ccc(Cl)cc2)o1	403%	-2%	6%	-2%	0%	67%
O=C(Nc1ccccc1Cc1ccccc1)C1CC(=O)N(c2ccc3c(c2)OCCO3)C1 (configuration not stated)	u	u	50µM*	3.5µM*	-1%	-16%
CCc1c(C)sc(NC(=O)C2CC3CCC2C3)c1C#N (configuration not stated)	16µM*	x	x	x	x	x
Clc1ccccc1OCCCCN1CCNCC1	u	3.2µM*	28µM*	x	-13%	u
NC(=O)CC(NC(=O)c1ccc(Br)cc1)c1ccc(N2CCN(c3ccc(F)cc3)CC2)c([N+](=O)[O-])c1 (configuration not stated)	u	-23%	-15%	-30%[12.7 µM]	1%	25%
O=C(CCN1CCN(c2ccccc2)CC1)NNC(=O)Cc1ccc(Br)cc1	1%	-1%	-12%	-44%	1%	34%
O=C(CCN1CCOCC1)NNC(=S)NC(=O)c1ccccc1	-17%	18µM*	x	11µM*	-3%	28%
Nc1ccc([N+](=O)[O-])c2ncccc12	-29%	x	x	x	x	x
Cc1ccc(C(C)C)cc1OCCN	-5%	x	x	x	x	x
O=C(CCCN1CCOCC1)c1ccc2c(c1)OCCO2	-7%	-24%	-2%	12%[59 µM]	-1%	18%
Cc1noc(NS(=O)(=O)c2ccc(NC(=O)c3ccc(Cl)c(S(=O)(=O)N(C)c4ccccc4)c3)cc2)c1C	-26%	u	45µM*	50µM*	u	-22%
CSc1nc(NCCN(C)C)c2sc3nc(-c4ccco4)c4c(c3c2n1)CCC4	0%	89µM*	x	x	-12%	u
Cc1ccc(C(=O)NC(=S)Nc2ccc(N3CCOCC3)cc2)c(C)c1	7.9µM*	u	22µM*	x	-11%	u
COc1cc(C(=O)Nc2nnc(C3CC3)s2)cc(Cl)c1OCCC(C)C	9%	x	x	x	x	x
Cc1ccc(Cl)cc1N1CCN(C(=O)c2cnn(-c3ccc(Cl)cc3)c2C2CCNCC2)CC1	u	-28%	u	8.9µM*	x	30%
CSc1ccccc1NC(=O)c1cnccn1	u	-24%	0%	25µM*	-10%	6%
COc1ccc(N2CCN(c3nc4c(c(=O)[nH]c(=O)n4C)n3Cc3cccc(C)c3)CC2)cc1	-7%	u	-34%	10µM*	-6%	u
O=C(c1ccc(Br)cc1)N1CCN(Cc2ccccc2)CC1	-27%	-13%	5%	-5%[0.501 µM]	-4%	29%
SMILES	12-LOX inh	JMJD2A Tudor inh	BAZ2B block	G9a block	PLK1 PBD block	HP1b binding inh
CC(Oc1ccc(Cl)cc1C(N)=O)C(=O)N1CCc2ccccc21 (configuration not stated)	-14%	-3%	x	x	-1%	41%
O=C(Nc1nnc(-c2ccc(F)cc2)o1)c1ccco1	8%	79µM*	50µM*	27%[12.7 µM]	-1%	47%
O=C(C1=C(O)C(=O)N(CCN2CCOCC2)C1c1ccccc1)c1cccs1 (configuration not stated)	u	-16%[57.1 µM]	x	x	u	55%
O=[N+]([O-])c1ccc(NCc2ccncc2)cc1	23%	-15%	-28%	3%	-2%	29%
O=C1c2ccccc2C(c2nnnn2Cc2ccccc2)N1CCCn1ccnc1 (configuration not stated)	12%	x	x	x	-9%	x
COC(=O)c1cc(NS(=O)(=O)c2ccc(N3CCCCC3)c([N+](=O)[O-])c2)cc(C(=O)OC)c1	i	u	u	u	-13%	-28%
O=C(Cc1cccs1)N/N=C/C=C\c1ccco1	u	-25%	-3%	u	-16%	-9%
COC(=O)c1sc(N2C(=O)C(O)=C(C(=O)c3ccc(C)o3)C2c2ccc(F)cc2)nc1C (configuration not stated)	-57%	-36%	-5%	13µM*	u	5%
COc1ccc(-c2cc(=S)ss2)cc1	18µM*!	x	x	u	x	x
COC(=O)C1=C(C)N(CCC2=CCCCC2)C(=O)C1	-7%	50µM*	8%	-2%[12.7 µM]	u	-5%
CCN(Cc1cccs1)C(=O)c1cccc(S(=O)(=O)N2CCN(C)CC2)c1	u	-3%	2%	u	2%	38%
COC(=O)COc1ccc2c(c1)O/C(=C\c1ccco1)C2=O	u	u	u	25µM*	-8%	-19%
O=C(CNS(=O)(=O)c1ccccc1)Nc1ccccc1Br	-8%	-13%	-11%	78%	-15%	-3%
O=C(c1ccccc1)C(O)(Cc1ccccc1)c1ccccc1 (configuration not stated)	-1%	39%	x	x	1%	113%
O=C(COC(=O)c1cnccn1)N=c1sccn1Cc1ccccc1Cl	0%	-18%	0%	56µM*	-6%	14%
O=C(NCCOc1ccccc1-c1ccccc1)c1ccco1	-8%	-11%	-15%	21%	-26%	-25%
COc1ccc(CNc2cc(-c3ccc(OC)cc3)nc3nncn23)cc1	-20%	-19%	-8%	2%[59 µM]	x	20%
Cc1ccc(S(=O)(=O)N2CCOCC2)cc1NC(=O)CN1CCN(c2ccc(O)cc2)CC1	u	25µM*	u	u	3%	u
CCc1ccc2c(c1)C1(NN=C(c3ccc(C)cc3)S1)C(=O)N2 (configuration not stated)	u	50µM*	7.9µM*	28µM*	u	18µM*
COc1ccc(-n2c(SCC(=O)NCc3ccc(Cl)cc3)nc3ccsc3c2=O)cc1	-24%	-8%	-10%	-29%[59 µM]	x	29%

Assay outcomes as filed in PubChem BioAssay.
